Compounds with a hit are over-represented: about 19% of the library has one in this group of screens.
DT40 TDP1 CPT = DT40-hTDP1 cell growth loss with CPT; chicken DT40 Tdp1-/-;hTDP1 cells + 20 nM CPT, ATP luminescence, 48 h; Potency, µM (top dose mostly 46.2 µM), most hits filed as inhibitors; hit rate 12% among 420,000; note: nearly all actives have a fitted effect of over 55% in size
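Cell growth measured by CellTiter-Glo luminescence after a minimum 48 h, 37 C compound exposure with 20 nM CPT in Tdp1-knockout DT40 cells stably expressing hTDP1, seeded 400/well; qHTS titration format.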
DT40 TDP1 no CPT = qHTS for Inhibitors of human tyrosyl-DNA phosphodiesterase 1 (TDP1): qHTS in cells in absence of CPT; DT40 Tdp1-/- hTDP1 cells, no CPT, ATP luminescence, 48 h; Potency, µM (titrated, usually from 46.2 µM), hits mostly inhibitors; hit rate 15% among 420,000; AID 686978, 2013; note: nearly all actives have a fitted effect of over 55% in size
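Seeded 400 DT40-hTDP1 cells/well (vehicle DMSO, no 20 nM CPT); pinned compounds; ≥48 hr at 37 °C; CellTiter-Glo luminescence as viability measure.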
IL-1B inflam inh = blocks inflammasome-driven IL-1 beta release; THP-1 LPS/ATP IL-1B secretion, AlphaLISA, 16 h; active compounds read low; activity change, % at 57.5 µM; hit rate 4.7% among 360,000; AID 743279; in the data active = activity change below about -50%; inconclusive = mostly about -30% to -49%
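Secreted IL-1B measured by AlphaLISA bead assay after 16 h compound exposure of THP-1 cells; compounds (final up to 57.5 uM) added 1 h before LPS (250 ng/mL) and ATP (1.25 mM) stimulation; lower signal means less secretion.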
HepG2 tox = counter-screen for TGF-b inhibitors: cytotoxicity in HepG2 cells | HepG2 CAGA-GFP viability, ATP luminescence, 18 h | hit rate 0.76% among 410,000 | Potency, µM (doses to about 46.1 µM), actives largely listed as cytotoxic
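CellTiter-Glo luminescence gave cytotoxicity after 18 hours at 37 degrees C. The cells were HepG2 CAGA-GFP in 1% FBS DMEM, stimulated with 500 pg/mL TGF-beta after compound addition. %Activity was normalised to no-cell wells (complete cell-killing) and DMSO (no toxicity), and curves were fitted and classified.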
TGFb inhibitor = inhibitors of TGF-b signaling; HepG2 CAGA-GFP TGF-b/SMAD3 reporter, GFP fluorescence, 18 h; TGF-beta stimulated, 500 pg/mL final; Potency, µM (series often up to 46.1 µM), usual class: inhibitors; hit rate 1.2% among 410,000; AID 588855; note: nearly all actives have a fitted effect of over 65% in size
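Smad-responsive CAGA-GFP expression was quantified in HEPG2 cells exposed to compounds and 500 pg/mL final TGF-beta for 18 h at 37 degrees C; unstimulated wells defined full inhibition.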
TDP1 block = TDP1 (human) enzyme inhibition; Potency, µM (top dose mostly 130 µM), most hits filed as inhibitors; hit rate 0.28% among 350,000; recombinant TDP1, AlphaScreen DNA substrate cleavage; note: nearly all actives have a fitted effect of over 40% in size
Target sequence (Q9NUW8 whole entry, looked up): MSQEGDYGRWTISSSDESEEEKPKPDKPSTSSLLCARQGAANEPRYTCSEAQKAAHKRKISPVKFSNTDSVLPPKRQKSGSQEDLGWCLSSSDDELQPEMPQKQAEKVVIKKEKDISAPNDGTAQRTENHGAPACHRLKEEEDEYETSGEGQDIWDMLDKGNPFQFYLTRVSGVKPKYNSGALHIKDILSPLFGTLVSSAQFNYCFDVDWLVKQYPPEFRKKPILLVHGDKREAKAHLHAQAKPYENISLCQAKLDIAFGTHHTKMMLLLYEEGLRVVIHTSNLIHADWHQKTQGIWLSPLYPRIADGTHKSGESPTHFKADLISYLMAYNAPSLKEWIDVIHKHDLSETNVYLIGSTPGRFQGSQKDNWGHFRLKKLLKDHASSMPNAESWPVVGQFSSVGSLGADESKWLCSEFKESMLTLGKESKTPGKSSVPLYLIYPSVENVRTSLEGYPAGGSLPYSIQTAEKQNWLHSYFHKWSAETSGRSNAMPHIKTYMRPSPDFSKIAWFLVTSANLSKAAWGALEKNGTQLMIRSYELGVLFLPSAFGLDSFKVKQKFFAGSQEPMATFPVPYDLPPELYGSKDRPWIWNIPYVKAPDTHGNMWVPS
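Compounds were preincubated with Tdp1 (1 nM final) for 15 min at room temperature before substrate (15 nM final) started a 5 min reaction; beads (10 ug/ml final) were then added for 10 min before AlphaScreen detection.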
Numbers stand for hits. Unless noted, calls come from the whole dose curve; as a rule, active = well fitted curve in the direction sought with a large enough effect; inconclusive = small, poorly fitted or top-dose-only effect, or another doubt; inactive = no such curve, though single readings can be large; an effect the other way counts as inactive or inconclusive.

`COc1cc(F)ccc1-c1csc(C(O)(c2ccccc2)C(F)(F)F)n1` (configuration not stated) gave DT40 TDP1 CPT 23µM, DT40 TDP1 no CPT 15µM, IL-1B inflam inh inconclusive, HepG2 tox 22µM and TGFb inhibitor inconclusive.
`CCN(Cc1ccccc1)C(=O)Cn1c(=O)n(-c2ccc(C)c(C)c2)c(=O)c2c(C)c(C)sc21` gave DT40 TDP1 CPT 21µM, DT40 TDP1 no CPT inconclusive, HepG2 tox inactive, TGFb inhibitor inconclusive and TDP1 block inactive.
Cc1ccc2c(CN3CCC(C)CC3)cc(=O)oc2c1C was read as DT40 TDP1 CPT inconclusive, DT40 TDP1 no CPT inconclusive, IL-1B inflam inh inactive, HepG2 tox inactive and TGFb inhibitor inactive.
For CC(C)OCCCNC(=O)c1ccc(-n2c(-c3ccccc3)cc3c2CCCC3)cc1 the results were DT40 TDP1 CPT inconclusive, DT40 TDP1 no CPT 16µM, HepG2 tox inactive, TGFb inhibitor inactive and TDP1 block inactive.
Screening Cc1ccc(C(C)(C)C)cc1S(=O)(=O)N1CCC(C(=O)N2CCN(c3ccc(O)cc3)CC2)CC1 returned DT40 TDP1 CPT inconclusive, DT40 TDP1 no CPT inconclusive, IL-1B inflam inh inactive, HepG2 tox inactive, TGFb inhibitor inactive and TDP1 block inactive.
For CCc1nc2c(sc3nc4c(cc32)COC(C)(C)C4)c(=O)n1Cc1ccco1 the results were DT40 TDP1 CPT 23.1µM, DT40 TDP1 no CPT 23.1µM, IL-1B inflam inh inactive, HepG2 tox inactive, TGFb inhibitor inactive and TDP1 block inactive.
`Cn1c(N2CCOCC2)c(/C=N/OC(=O)c2ccc(F)cc2)c2ccccc21` gave DT40 TDP1 CPT 3.7µM, DT40 TDP1 no CPT 2.9µM, IL-1B inflam inh inactive, HepG2 tox inactive, TGFb inhibitor inactive and TDP1 block inactive.
`CCc1ccc(OCC(=O)Nc2cc(-c3ccc(C)cc3)no2)cc1` gave DT40 TDP1 CPT inactive, DT40 TDP1 no CPT inactive, HepG2 tox inactive, TGFb inhibitor inactive and TDP1 block inactive.
For COc1cccc(CN(C)C(=O)c2ccc(S(=O)(=O)Nc3ccccc3C)cc2)c1OC the results were DT40 TDP1 CPT inactive, DT40 TDP1 no CPT inactive, IL-1B inflam inh inactive, HepG2 tox inactive and TGFb inhibitor inactive.
Screening Oc1ccccc1-c1nc2cnccn2c1Nc1ccc(Cl)cc1 returned DT40 TDP1 CPT inconclusive, DT40 TDP1 no CPT inconclusive, HepG2 tox inactive, TGFb inhibitor 6.3µM and TDP1 block inactive.
Cc1ccc(C)c(N2CCN(S(=O)(=O)c3ccc(-c4cc(C)no4)s3)CC2)c1 was read as DT40 TDP1 CPT inconclusive, DT40 TDP1 no CPT inconclusive, IL-1B inflam inh inactive, HepG2 tox inactive, TGFb inhibitor inactive and TDP1 block inactive.
`CCn1c(=O)[nH]c(=O)c2c(N)c(C(=O)c3cc(F)ccc3F)sc21` gave DT40 TDP1 CPT inactive, DT40 TDP1 no CPT inactive, IL-1B inflam inh inactive, HepG2 tox inactive and TGFb inhibitor 11.2µM.
`COc1ccc(C(=O)C2C(=O)C(=O)N(Cc3ccco3)C2c2cccs2)cc1` (configuration not stated) gave DT40 TDP1 CPT inactive, DT40 TDP1 no CPT inactive, HepG2 tox inactive, TGFb inhibitor inactive and TDP1 block inactive.
CCOC(=O)N1CCN(C(=O)COc2cccc3c2CCN(Cc2ccccc2F)C3=O)CC1 was read as DT40 TDP1 CPT 20.6µM, DT40 TDP1 no CPT 14.6µM, IL-1B inflam inh inactive, HepG2 tox inactive, TGFb inhibitor inconclusive and TDP1 block inactive.
For COc1ccc(-n2c(-c3ccc(Cl)cc3)c[n+]3c2CCCCC3)cc1 the results were DT40 TDP1 CPT 0.82µM, DT40 TDP1 no CPT 0.73µM, IL-1B inflam inh inactive, HepG2 tox inactive, TGFb inhibitor inactive and TDP1 block inactive.
`CCCCC(=O)NC(c1ccc(Cl)cc1Cl)c1ccc2cccnc2c1O` (configuration not stated) gave DT40 TDP1 CPT 6.51µM, DT40 TDP1 no CPT 2.91µM, IL-1B inflam inh inactive, HepG2 tox inactive and TGFb inhibitor inconclusive.
For CC1CCN(C(=O)CCCNC(=O)Cn2cnc3sc4c(c3c2=O)CCCC4)CC1 the results were DT40 TDP1 CPT inactive, DT40 TDP1 no CPT inactive, IL-1B inflam inh inactive, HepG2 tox inactive, TGFb inhibitor inactive and TDP1 block inactive.

Screens (PubChem)
